# Assay results from the supplement of paper PMC11417369.
# ± gives the standard deviation of the averaged measurements. Over roughly 25,000 sequences, “ln(normalized median fluorescence intensity)” has its median near 10; the highest 2% begin near 12. Many of the other results were omitted from the sample, so the highest values are more common in it than they were.
# System: PfAP2-G AP2 domain (GST-tagged)
# Test: gcPBM binding intensity (ln(normalized median fluorescence intensity)); higher = stronger DNA binding
# In short: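 The highest Masliner-normalised natural-log median intensity across replicate spots of either probe orientation is reported as binding intensity. GST-tagged P. falciparum DNA-binding domains expressed in E. coli were applied for 1 h to an Agilent 4 × 180k array of primer-extended double-stranded 36-bp intergenic genomic probes plus negative controls, and bound protein was detected with Alexa488 anti-GST antibody and scanned at 488 nm.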
row,Sequence,gcPBM binding intensity (ln)
1,AATTGAAAAAGAAATTGTACATTTTATTTTTATTAT [XGTACX_site1973],10.9 ± 0.42
2,ACGGATTAAAAAATGTGTACGCACAAAAAAAAAAAT [XGTACX_site8259],11.7 ± 0.97
3,ATAAATATAACATATTGTACCCTTAAAAAGGAACAA [XGTACX_site352],11.7 ± 0.96
4,AATTTATTTTTTTAATGTACATATGGTATAAATATA [XGTACX_site8012],11.3 ± 0.79
5,TTCAGTGTATACATATGTACATATATATATATATAT [XGTACX_site1621],11.3 ± 0.56
6,AAGGATATAAAAAAACGTACGTACGATAATATAATT [XGTACX_site1292],11.6 ± 0.91
7,AAAAATTTATTTTGTTTTTTAAGATTTTTTTTTTTT [CACACA_negctrl_site1210],9.46 ± 0.028
8,TTTATATTTAAAAGGATGCACTACAAATTCTAAATA,10.3 ± 0.3
9,GAAACGTTTTTGAGTAGTACACACACAATAAGGATG [XGTACX_site6809],11.7 ± 1.1
10,TACACCAGTTGTGGGAGTACACAAAAAAAGGGAAAA [XGTACX_site6047],11.7 ± 1
11,CTATTTTTTGTATAAACATGCATATAGTAGATATGG [TGCATGCA_site670],10.1 ± 0.23
12,CTTATTTAAGAGTATGAACACACATCATACACATAT [CACACA_site9205],10.3 ± 0.23
13,ATATATATATATATATGTACATATTTGATTTTTCTT [XGTACX_site8171],11.1 ± 0.79
14,GCATTCATTTTTAATACACACAAAAAAAAAATAAAA [CACACA_site2408],10.2 ± 0.42
15,TTGTAATATCTTGTCACACATATATATATATATATA [CACACA_site4937],10.1 ± 0.26
16,ATATTAAATATAATTTGTACGCATTTTTTTTTTTTT [XGTACX_site1910],11.5 ± 0.82
17,ATATATGTATATTTTTGTACGCATAAATATATTTTT [XGTACX_site827],11.3 ± 0.83
18,ATTTATTTCAATAAACTTCTTTTCTTTAACAATTAC [CACACA_negctrl_site1222],9.845 ± 0.035
19,ATATATAAAATATATTGTACATTAACATATATATTT [XGTACX_site2055],10.7 ± 0.43
20,AAATATAAAAGTATATGTACATATATATATATATAT [XGTACX_site7446],11.2 ± 0.64
21,TCCTCTTTTATTTTTACACACGCGTAAACATATATA [CACACA_site667],10.5 ± 0.4
22,AATTTATGTTTTAAAAGTACTTTTCTAATTTATAAA [XGTACX_site1593],11.1 ± 0.72
23,AAAATAACGAGTCAAACACACATATATATATATATA [CACACA_site2039],10.1 ± 0.25
24,TACGTATTTTAATATTTACACACTTATTTTTTATAT [CACACA_site7924],10.2 ± 0.13

row,Sequence,gcPBM binding intensity (ln)
1,GTGTAGTAAAATCGATGTACGTACAAATCAATTATT [XGTACX_site7662],11.8 ± 0.83
2,AAAAAAAAAAAAAAAGGTACAGTAAAAAATTCCTCT [XGTACX_site5947],11.7 ± 0.98
3,TTTTCAAAATGTTGTACACACAAAAAAAAAAAAAAA [CACACA_site1550],11.5 ± 1
4,AAATAAATAAATAGACGTACAAAAATATTATACATT [XGTACX_site6776],11.2 ± 0.8
5,GCACCAAAAAAAAGACGTACAGTTATATTAAAATAG [XGTACX_site8926],11.7 ± 1
6,CACACCCACAAAAACACACACAAAGGTGTTCTTATA [CACACA_site1293],10 ± 0.13
7,AACACATAAAAAAGGTGTACCATAAAATATACATAC [XGTACX_site4478],11.4 ± 0.76
8,TAATCTTTCGTACATGTACACACAGAAAAAAAAAAA [CACACA_site8798],11.8 ± 1.3
9,ACCTTTATTGTATGAACACACATAAGCTGATACATC [CACACA_site4028],10.2 ± 0.11
10,TTATTTTCATATAGGTGTACATAAAAATATTCTTAT [XGTACX_site8861],11.6 ± 0.82
11,AATTTATTAGATAGATGTACATTTTAATAAAAGTAG [XGTACX_site6819],11.1 ± 0.67
12,TATTTAATTTTTAAATGTACATATAAAATAATATAT [XGTACX_site2422],11.2 ± 0.89
13,TTAAAGCTTGCATATACACACATACATAAATTCATA [CACACA_site7208],10 ± 0.18
14,TGGTGTTTTTTTTAATGTACTTATAAAATAATACAT [XGTACX_site6574],11.4 ± 0.83
15,TTTTTTTTTTTTTTTTGTACATAATTATATATTTAC [XGTACX_site7540],10.9 ± 1
16,ATATATACATATGGGTGTACATATGCACATATATAT [XGTACX_site8437],11.3 ± 0.71
17,TATATAATATTACGTTGTACACTTTAATCTCCCTTC [XGTACX_site5577],11.1 ± 0.7
18,AAAGAATTTAAATATTGTACGCAATATATAAAAAAA [XGTACX_site7616],11.5 ± 0.92
19,ATTATTTATTATTTCTGTACGTATAAAAATAACATT [XGTACX_site1671],11.7 ± 1.1
20,AACTTTTAGAAGAACACACACATATAGATTATGACC [CACACA_site6256],10.2 ± 0.014
21,ATAAACATCGGTAGTACACACATTCATGTACTTGAT [CACACA_site3037],11.8 ± 1
22,TTAGTTATTATAATTTGTACACAAATGGTAAAGTAT [XGTACX_site2343],11.2 ± 0.71
23,TTATGTTCTTTAAAACCACACACCCCCCAACCCCCC [CACACA_site8742],11.6 ± 0.87
